The list is not random: actives were taken first. Their share in the collection is about 12%.
Pf growth 48h: P. falciparum growth inhibition at 48 hours (one generation). AID 504832. P. falciparum luciferase growth in erythrocytes, 48 h. Potency, µM (highest dose often 28.7 µM), for inactives: at the top dose activity change, negative = inhibition, actives largely listed as inhibitors. hit rate 5.9% among 310,000; further: on the % scale 0 is the no-effect control and ±100 the full control effect
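Here the parasites carry a stable luciferase gene and grow inside erythrocytes in Albumax-based RPMI medium with compound for one erythrocytic cycle. Activity is scored as loss of luminescent signal.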
Pf growth 96h: inhibits malaria parasite growth, 96 h; P. falciparum luciferase reporter growth, 96 h; Potency, µM (doses to about 28.7 µM), for inactives: at the top dose activity change, negative = inhibition, actives largely listed as inhibitors; hit rate 6.9% among 320,000; AID 504834; further: on the % scale 0 is the no-effect control and ±100 the full control effect
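Compounds incubated with erythrocytes infected by luciferase-expressing P. falciparum (2% hematocrit, 0.05% parasitemia final) for 96 hours, 37 C in 5% CO2. Growth inhibition scored as decreased luciferase luminescence.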
HCV inhibitor: blocks hepatitis C virus; Huh7.5.1 HCVcc-Cre infection, luciferase reporter, 44 h; Potency, µM (doses to about 41.8 µM), for the others: at the highest dose activity change, negative = inhibition, usual class: inhibitors; hit rate 3.4% among 340,000; further: on the % scale 0 is the no-effect control and ±100 the full control effect
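Whole-lifecycle infectious HCVcc-Cre system; cells 1,000/well, compound then virus (~0.5 moi) added 4 h after plating, 44 h culture. Luciferase read 15 sec following 15 min substrate incubation, room temp.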
NS1 inh: blocks influenza NS1 protein function; Potency, µM (highest dose often 46.1 µM), for inactives: at the highest dose activity, positive = more growth; hit rate 0.4% among 270,000; calls by dose curve; further: actives are rising curves; nearly all actives have a fitted effect of over 50% in size
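OD600 was taken as the measure of yeast growth restored by compound in an NS1-expressing S. cerevisiae strain. Cells had been washed out of glucose medium and diluted 1:100 into galactose -URA medium, pH 6.0.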
SARS PLP yeast: SARS-CoV PLP inhibition in yeast; S. cerevisiae expressing SARS-CoV PLpro, growth rescue; Potency, µM (doses to about 32.9 µM), inactives show at the top dose activity, positive = growth rescue, hits mostly activators; hit rate 0.19% among 330,000; AID 485353; calls by dose curve; further: 0% is about no effect; nearly all actives have a fitted effect of over 55% in size
AMA1-RON2 inh: disrupts binding of P. falciparum AMA1 to RON2; AlphaScreen AMA1-biotinylated RON2 peptide binding; Potency, µM (titrated, usually from 58.2 µM), for inactives: top-dose activity change, negative = inhibition, actives largely listed as inhibitors; hit rate 0.2% among 360,000; AID 720542;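 further: 0% = vehicle wells and -100% = peptide control; nearly all actives have a fitted effect of over 45% in size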
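AMA1 (3D7) with his tag at 25 nM final met compounds first, then biotinylated RON2 peptide at 25 nM; detection used donor plus acceptor beads, 10 µg/mL apiece, read by AlphaScreen after 30 min at room temperature.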
Active calls of the source: *; ? = inconclusive; · = no result shown; ! = not active in a repeat; [ ] = remark or other dose. Unless noted, the call rests on the fitted dose curve; in most records, active means well fitted curve in the direction sought with a large enough effect; inconclusive means small, poorly fitted or top-dose-only effect, or another doubt; inactive means no such curve, though single readings can be large; an effect the other way counts as inactive or inconclusive. Potency means the concentration at half of the fitted maximal effect.

SMILES	Pf growth 48h	Pf growth 96h	HCV inhibitor	NS1 inh	SARS PLP yeast	AMA1-RON2 inh
C[N+]12CCC(CC1)C(=C(c1ccccc1)c1ccccc1)C2	0.74µM*	0.59µM*	?	1%	-3%	3%
CS(=O)(=O)n1nc(OC(=O)c2cc(Br)ccc2Cl)cc1N	-8%	-33%[5.75 µM]	3%	·	-1%	7%
O=C(Nc1ccccc1N1CCCC1)C1CCN(S(=O)(=O)c2ccccc2)CC1	-18%	-12%	9%[8.37 µM]	·	-6%	-18%
CSc1sc(C(=O)NCC2CC2)cc1S(=O)(=O)C(C)C	2.3µM*	-4%	-2%	-2%	2%	-1%
CC(C)(C)n1nnnc1C(c1ccccc1)N1CCCN(Cc2ccc(F)cc2)CC1 (stereo not given)	·	·	·	·	·	-6%
O=C(C1=C[C@H](c2ccccc2)C[C@H](OCc2ccc(CO)cc2)O1)N1CCN(Cc2ccc3c(c2)OCO3)CC1	?	13µM*	?	-10%	-1%	-27%
COC(=O)c1ccc(S(=O)(=O)NNC(=O)COc2ccc(C)cc2)cc1	22%	5.2µM*	-4%	6%	?	49%
CCOc1ccc(C2CC(=O)NC(SC)=C2C#N)cc1 (stereo not given)	·	-23%	-5%	2%	-1%	5%
COc1ccc(C2Nc3ccccc3C(=O)N2Cc2ccccc2)cc1COc1ccccn1 (stereo not given)	?	?	-2%	8%	7%	-1%
CC(C)C[C@@H]1O[C@H](C(C)C)Cc2[nH][nH]c(=O)c21	·	·	·	·	·	22%
COc1ccc(C(=O)N2c3ccc(F)cc3CCC2C)cc1OC (stereo not given)	?	·	-20%	-13%	1%	-12%
NC(=S)N=Nc1c(O)n(Cc2ccc(Br)cc2)c2ccccc12	?	40%	1µM*	16%	21%	5%[2.32 µM]
COc1ccc(/C=N/OCC(=O)N=Nc2c(O)[nH]c3ccc(Br)cc23)cc1OC	-4%	26%	-12%	20%	4%	-14%
C/C(=N\NC(=O)c1cccc2ccccc12)c1ccccn1	?	2.1µM*	5µM*	-31%	2%	-53%
Clc1ccc(CSC(Cn2ccnc2)c2ccc(Cl)cc2Cl)cc1 (stereo not given)	2.1µM*	2.9µM*	6%[8.37 µM]	-44%	-60%	2%
S=C(Nc1ccc(Cl)cc1)NC1CCN(Cc2ccccc2)CC1	?	6.6µM*	11µM*	9%	-20%	-3%
COc1ccc(C2Nc3ccccc3C(=O)N2Cc2ccco2)cc1CN1C(=O)c2ccccc2C1=O (stereo not given)	13µM*	?	?	22%	2%	-18%
Cn1ncc(Cl)c1C(=O)N1CCN(c2ncccn2)CC1	-24%[1.15 µM]	-40%[5.75 µM]	10%	-4%	0%	0%
CN(C(=O)c1cc2sccc2n1C)C1CCCCC1	79%	2.6µM*	2%	-12%	8%	-1%
O=C(NCc1ccccc1Cl)C(=O)NCC1OCCCN1S(=O)(=O)c1cccs1 (stereo not given)	-22%	2%	1%	0%	0%	2%
COc1ccc2nc(C)[nH]c(=O)c2c1	8%	0%	-5%	-11%	-9%	16%
Cc1ccc(N2C(=O)CC(Cc3cccc(C)c3)C2=O)cc1 (stereo not given)	10%	0.29µM*	15%	2%	0%	6%
COc1ccc(-c2c(C#Cc3ccsc3)c3cc(-c4ccc(OC)nc4)ccc3n2C)cc1	?	?	13%	·	4%	-1%
CCOc1ccc(C(=O)NCCN2CCCCC2)c(OCC)c1	?	89%	-20%	-2%	-10%	-8%
CC(=O)Nc1ccc(S(=O)(=O)N2CCN(c3cc(C)ccc3C)CC2)cc1	-20%	13µM*	-9%	-104%	-30%	-9%
SMILES	Pf growth 48h	Pf growth 96h	HCV inhibitor	NS1 inh	SARS PLP yeast	AMA1-RON2 inh
CCC(C(=O)NC(N)=O)c1ccccc1 (stereo not given)	3%	4%	·	·	·	·
Cc1ccc(C(=O)O)cc1NC(=O)C1CCCN1S(=O)(=O)c1cccc2nsnc12 (stereo not given)	·	17µM*	13%	13%	4%	-5%
O=C(Nc1ccc(OC(F)(F)F)cc1)NC1CCC(Oc2ccc(C(=O)O)cc2)CC1 (stereo not given)	?	52%	-6%	·	2%	13%
CCCCN(C(=O)c1ccc([N+](=O)[O-])s1)c1c(N)n(CCCC)c(=O)[nH]c1=O	10µM*	?	9%	·	-5%	-8%
CCCCn1c(=O)c(C(=O)Nc2ccccc2)c(O)c2ccccc21	?	13%	?	4%	10%	19%
CC(C)(C)OC(=O)N1CCC(NC(=O)c2nc[nH]c2C(=O)NC2CCN(C(=O)OC(C)(C)C)CC2)CC1	3.7µM*	3.7µM*	7%	·	0%	92%
CC(C)CCOP(=O)(c1ccc(N(C)C)cc1)C(Nc1ccccc1)c1ccc(N(C)C)cc1 (stereo not given)	?	?	-18%	0%	0%	?
COc1cc(C(=O)Nc2ccc(NC(=O)C3CC3)nc2)cc(OC)c1OC	-21%	?	?	-1%	-3%	0%
Cc1nn2cnnc2c(C)c1Cc1ccc(Cl)cc1	10%[0.00184 µM]	?	11%	-11%	-2%	-11%
Cc1cc(N2CCCC2)nc(N2C3CCC2CC(O)(c2ccc(F)cc2)C3)n1 (stereo not given)	?	145%	·	0%	1%	·
CC(=O)O[C@H]1C(=O)[C@@]2(C)C([C@H](OC(=O)c3ccccc3)[C@]3(O)C[C@H](OC(=O)[C@H](O)[C@@H](NC(=O)Cc4ccccc4)c4ccccc4)C(C)=C1C3(C)C)[C@]1(OC(C)=O)CO[C@@H]1C[C@@H]2O (stereo not given in full)	3.7µM*	0.74µM*	?	-20%	7%	-4%
CC(C)CNC(=O)NC(=O)COC(=O)Cn1cnc2ccccc2c1=O	-27%	0%	26%	·	-1%	-8%
CCCCc1ccc(NS(=O)(=O)N(C)C)cc1	24%	10µM*	16%	-77%	-21%	39%
OCCOCCN1CCN(C(c2ccccc2)c2ccc(Cl)cc2)CC1 (stereo not given)	?	?	1.4µM*!	6%	5%	-11%
Cc1ccc(-c2csc(NC(=O)c3ccc([N+](=O)[O-])o3)n2)cc1	13µM*	2.6µM*	14µM*	-61%	-15%	-1%
COc1nnc(OC)c2ccccc12	-6%	0.47µM*	?	-2%	1%	4%
CC(C)(C)OC(=O)C[C@H]1C/C=C\C[C@@H](CC(=O)N(CCO)Cc2ccccc2)C(=O)N[C@H](Cc2c[nH]c3ccccc23)COC1=O	·	·	11%	·	6%	-21%
CCCCC1(Cc2cccc([N+](=O)[O-])c2)C(=O)N(c2ccccc2)N(c2ccccc2)C1=O	3.7µM*	?	6.3µM*	-6%	-12%	-8%
COc1ccc(CCN2C(=O)CC(Cc3ccccc3)C2=O)cc1OC (stereo not given)	-3%	6%	11%	3%	0%	-11%

Screens deposited in PubChem BioAssay by National Center for Advancing Translational Sciences (NCATS).
